In PubChem BioAssay (NCI):
This is part of a sample that, as a whole, favours compounds with a hit. Of some 83,000 tested, about 20% had one in any assay.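 Single-dose data. Exposure time 48 hours. Values below 10 considered active.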 The source made the active and inactive calls.

The compounds below were run on MDA-MB-435 melanoma (assay: NCI-60 one-dose screen, 48 h (100 = growth as untreated, 0 = no growth, -100 = all killed)). Settings: 10 µM unless noted.
In the case of `Cc1sc2c(c1C)C(c1ccc(Cl)cc1)=N[C@@H](CC(=O)NCCCCCNC(=O)COc1ccc(C3CCC(=O)NC3=O)cc1)c1nnc(C)n1-2` (stereo not given in full), the growth is reported as 20.3% (inactive). `COc1ccc2c(c1)C(=N/N=C(\C)c1ccc(OC)c(S(N)(=O)=O)c1)C(=O)N2` was tested, and the growth was 96.1% (inactive). For `COc1cc2oc(-c3cccc(C(=O)Nc4ccc(Cl)cc4)c3)cc(=O)c2c(OCCNC(=O)[C@H](CCC(=O)OC(C)(C)C)NC(=O)OC(C)(C)C)c1OC`, the growth was 100% (inactive). `COc1ccc(-c2nc3cc(C)ccc3n2CC(=O)N=Nc2c(O)[nH]c3ccc(Cl)cc23)cc1` was tested, and the growth was -7.28% (active). For `O=C(c1ccc(OCCN2CCOCC2)cc1)C1[C@H](c2ccc(Cl)cc2)[C@@H](c2ccccc2)NC12C(=O)Nc1ccc(Br)cc12` (stereo not given in full), the growth was 39.1% (inactive). `N#Cc1c(-c2ccc(Br)cc2)nc2n[nH]c(-c3ccc(Br)cc3)c2c1-c1ccc(F)cc1` was tested, and the growth was 102% (inactive). `COc1cc(C2CC(c3cc(OC)c(OC)c(OC)c3)=NN2C(C)=O)ccc1OCc1ccccc1` (stereo not given) was tested, and the growth was 44.6% (inactive). `Cc1cccc(NC(=O)[C@]23CCC(C)(C)CC2C2=CCC4[C@@]5(C)C[C@@H](O)[C@H](O)[C@@](C)(CO)C5CC[C@@]4(C)[C@]2(C)CC3)c1` (stereo not given in full) was tested, and the growth was 25.5% (inactive). With `CC12CC[C@@H]3[C@]4(C)COC(c5cn[nH]c5-c5ccc(Cl)cc5)O[C@@H]4CC[C@@]3(C)[C@@H]1CC(C1=CCOC1=O)O2` (stereo not given in full) the growth was 47.7% (inactive). In the case of `CC(C)c1sc(NC(=O)c2cc(NC(=O)c3cc(NC(=O)c4cscn4)cn3C)cn2C)nc1C(=O)NCCCN(C)C`, the growth is reported as 2.17% (active).
